Calls of active or inactive are those of the source. Unless noted, no rule for the calls is given here.
Legend:
[1] = system: Wnt5a (protein binding on small-molecule microarray); assay: Wnt5a binders on small-molecule microarray, primary screen, biophysical, 635/667 nm fluorescence (AID 1142); conditions: 635 nm fluorescence, higher = more signal;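 also: fluorescence read at 667 nm with signal to noise per printed feature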
[2] = cell viability in Huh7 cells, primary screen, cytotoxicity control for HCV replication inhibitor project, CellTiter-Glo luminescence, basal, 48 h (AID 1143); conditions: Huh7 HCV replicon, higher = more signal, called active from +8 up or from −8 down;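 also: Huh7 hepatoma cells carrying a hepatitis C replication reporter with no stimulus; test concentration not given here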
[3] = P. aeruginosa biofilm formation inhibitors, primary screen, PAO1 strain, BacTiter-Glo luminescence, LB-PBS (AID 1144); conditions: 12 h, higher = more signal
[4] = CREB reporter modulators without forskolin, primary screen, cell-based, PC12, CRE-LacZ reporter, unstimulated (AID 1145); conditions: no forskolin, luminescence, 4.5 h, higher = more signal, called active from +8 up or from −8 down
[5] = CREB reporter modulators under forskolin, primary screen, cell-based, PC12, CRE-LacZ reporter, forskolin-stimulated (AID 1146); conditions: luminescence, 4.5 h, higher = more signal, called active from +8 up or from −8 down;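 also: PC12 cells with 6xCRE LacZ reporter stimulated by forskolin 10 µM; beta-galactosidase reporter signal reflecting CREB driven transcription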
[6] = molecular target: Streptavidin (Streptomyces avidinii) (UniProt P22629); assay: streptavidin binders on small-molecule microarray, primary screen, artefact control for SMM compound annotation, biophysical, 635/667 nm fluorescence (AID 1147); conditions: streptavidin binding, higher = more signal;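 also: signal reflects streptavidin binding to arrayed compounds as a control protein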
Streptavidin (Streptomyces avidinii), sequence (P22629 whole entry, looked up): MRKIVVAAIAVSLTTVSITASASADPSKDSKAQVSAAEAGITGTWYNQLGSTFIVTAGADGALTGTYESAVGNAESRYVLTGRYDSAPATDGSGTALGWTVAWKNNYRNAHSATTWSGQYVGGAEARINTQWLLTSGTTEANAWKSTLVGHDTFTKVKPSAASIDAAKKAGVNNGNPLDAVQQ

[7] = small-molecule binders of probe aInhba, primary screen, biochemical, small-molecule microarray, 635/667 nm fluorescence (AID 1148); conditions: higher = more signal;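 also: score merges 667nm spot fluorescence with signal-to-noise for antibody binding to printed compounds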
Torsin-1A (Homo sapiens) [8] = molecular target: Torsin-1A (Homo sapiens) (UniProt O14656); assay: torsin A binders from cell lysate, primary screen, small-molecule microarray, wild-type, 635/667 nm (AID 1149); conditions: COS7 hTOR1A-WT lysate, 635 nm fluorescence, higher = more signal
Torsin-1A (Homo sapiens), sequence (O14656 whole entry, looked up): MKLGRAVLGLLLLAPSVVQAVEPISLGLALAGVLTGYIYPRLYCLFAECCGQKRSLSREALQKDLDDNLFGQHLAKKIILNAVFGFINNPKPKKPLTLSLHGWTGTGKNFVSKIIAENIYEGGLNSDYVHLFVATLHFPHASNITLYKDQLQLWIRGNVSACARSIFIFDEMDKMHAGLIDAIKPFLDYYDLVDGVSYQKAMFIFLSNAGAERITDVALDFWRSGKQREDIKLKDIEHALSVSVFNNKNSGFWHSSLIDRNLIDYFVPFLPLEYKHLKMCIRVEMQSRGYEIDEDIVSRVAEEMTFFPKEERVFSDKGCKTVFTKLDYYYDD

Torsin-1A (Homo sapiens) [9] = molecular target: Torsin-1A (Homo sapiens) (UniProt O14656); assay: small-molecule binders of mutant TOR1A in lysate, primary screen, cell lysate, small-molecule microarray, COS7 lysate, 635/667 nm fluorescence (AID 1150); conditions: COS7 hTOR1A mutant lysate, 635 nm fluorescence, higher = more signal;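 also: score pools 667 nm emission and signal to noise measuring lysate protein binding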
[10] = system: Sonic hedgehog protein (Shh); assay: small-molecule binders of Shh protein, primary screen, biochemical, small-molecule microarray, 635/667 nm fluorescence (AID 1151); conditions: small-molecule microarray binding, 635 nm fluorescence; higher = more signal;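 also: Shh protein binding to compounds spotted on small-molecule microarray slides; score combines spot fluorescence intensity with signal-to-noise across triplicate slides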

| SMILES | composite z-score [1] | z-score [2] | z-score [3] | z-score [4] | z-score [5] | composite z-score [6] | composite z-score [7] | composite z-score (Torsin-1A (Homo sapiens) [8]) | composite z-score (Torsin-1A (Homo sapiens) [9]) | composite z-score [10] |
| --- | --- | --- | --- | --- | --- | --- | --- | --- | --- | --- |
| COC(=O)c1nc2oc1CC[C@@H](CO)NC(=O)N(C)Cc1cn(nn1)C[C@H](Cc1ccccc1)NC2=O | -0.0811 | -0.0962 (inactive) | 0.0307 (inactive) | 4.65 (inactive) | 0.338 (inactive) | -0.357 | -0.016 | -0.685 | -1.25 | 0.337 |
| C=CC[C@]1(C(=O)NCCN2CCOCC2)N=C(c2ccc(OCCCO)cc2)O[C@H]1c1ccccc1N=[N+]=[N-] | 0.038 | -1.76 (inactive) | 0.672 (inactive) | 2.66 (inactive) | -1.37 (inactive) | 1.23 | 0.126 | 0.17 | -0.0097 | 0.255 |
| Cc1c(NC(=O)/C(C#N)=C/C=C/c2ccccc2)c(=O)n(-c2ccccc2)n1C | 0.17 | -0.328 (inactive) | 0.374 (inactive) | -0.967 (inactive) | -0.733 (inactive) | 0.783 | 0.0018 | 0.172 | 0.426 | 0.522 |
| NC(=O)NCC#Cc1ccc2c(c1)[C@]1(C(=O)N2)[C@H](c2ccc(O)cc2)N2[C@H](c3ccccc3)[C@H](c3ccccc3)OC(=O)[C@H]2[C@@H]1C(=O)N1CCN(c2ncccn2)CC1 | 0.0724 | 0.449 (inactive) | 0.185 (inactive) | 1.21 (inactive) | 0.128 (inactive) | 0.0219 | 0.181 | -0.219 | 0.412 | -0.37 |
| COC(=O)c1c2oc(c1C(=O)OC)C(=O)N[C@H](Cc1ccccc1)Cn1nncc1C1(CCCCC1)NC(=O)N[C@H](CO)CC2 | 0.159 | -0.11 (inactive) | -0.318 (inactive) | 1.75 (inactive) | 0.154 (inactive) | 0.412 | 0.0154 | -0.0688 | -0.0459 | 0.798 |
| NC(=O)NCC#Cc1ccc2c(c1)[C@]1(C(=O)N2)[C@H](c2ccccc2OCCO)N2[C@H](c3ccccc3)[C@H](c3ccccc3)OC(=O)[C@H]2[C@@H]1C(=O)N1CCCCCCC1 | 0.723 | -1.57 (inactive) | 0.433 (inactive) | 0.802 (inactive) | 0.109 (inactive) | 2.48 | 1.88 | 2.04 | 1.28 | 1.05 |
| C=CC[C@@]1(C(=O)NCc2ccccc2)N=C(c2ccc(OCCCO)cc2)O[C@@H]1c1ccccc1CN=[N+]=[N-] | 0.521 | -3.66 (inactive) | -0.315 (inactive) | 3.13 (inactive) | 2.93 (inactive) | 0.579 | 0.122 | -0.805 | 0.287 | -0.629 |
| CC1CC/C=C\[C@H]2OC34C=CCN(Cn5nnc6ccccc65)C(=O)[C@H]3N(CCCO)C(=O)[C@@H]4C2C(=O)O1 (stereo not given in full) | -0.595 | -0.382 (inactive) | -0.281 (inactive) | -0.212 (inactive) | -0.759 (inactive) | -0.958 | -0.157 | -1.89 | -1.33 | 0.0837 |
| CCOC(=O)N1C(c2ccc(OCCCO)cc2)=NC(C(=O)OC)N1C(=O)OCC (stereo not given) | 0.506 | -2.41 (inactive) | -1.33 (inactive) | 0.139 (inactive) | 0.666 (inactive) | 0.829 | 0.0614 | 0.497 | 0.36 | 1.13 |
| C=CCN1C(=O)[C@@]2(O[C@@H](CCO)[C@H]([Si](C)(C)c3ccc(OC)cc3)[C@H]2C)c2cc(NC(C)=O)ccc21 | 0.303 | -4.72 (inactive) | 0.445 (inactive) | 7.68 (inactive) | 0.766 (inactive) | -0.0236 | 0.0982 | 0.31 | 0.364 | 1.85 |
| COc1cc2c(cc1O)C(c1ccc(CN3CCCC3)cc1)N(Cc1sc3ccccc3c1Cl)CC2 (stereo not given) | 0.0746 | -3.63 (inactive) | -0.0323 (inactive) | 0.416 (inactive) | 0.821 (inactive) | 0.706 | -0.292 | 0.834 | 0.309 | 0.436 |
| C=C[C@@H](C)[C@@H](OC(=O)Nc1ccc(OC)cc1)c1ccc(O)c2ccccc12 | -0.124 | -5.48 (inactive) | -0.901 (inactive) | 0.758 (inactive) | 0.999 (inactive) | 0.0646 | -0.154 | 0.15 | -0.0324 | 1.53 |
| [N-]=[N+]=NCc1ccccc1C[C@@]1(C(=O)NCc2ccccc2)N=C(c2ccc(OCCCO)cc2)O[C@@H]1c1ccccc1CN=[N+]=[N-] | 0.262 | -3.35 (inactive) | 0.503 (inactive) | 0.297 (inactive) | 0.448 (inactive) | 1.19 | 0.406 | 0.327 | 0.367 | -0.603 |
